Bioassay records as filed in PubChem.
Sampled rows, rich in hits. Any-hit rate of the full collection: about 9%.
HTT cytoprotect = Huntington cell model cytoprotection by ATP luminescence; PC12 HTT-Q103 induced, cytoprotection, ATP luminescence, 40 h; Potency, µM (doses to about 56.4 µM), actives largely listed as activators; 230,000 tested, 0.14% active; AID 1471; further: nearly all actives have a fitted effect of over 45% in size
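Quantitative HTS on tebufenozide-induced (100 nM) PC12 cells expressing HTTQ103 exon 1–GFP; compounds tested as a concentration series; survival measured via cellular ATP.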
ALDH1A1 inh = inhibitors of human aldehyde dehydrogenase 1A1; P00352; Purified ALDH1A1, NADH fluorescence, propionaldehyde substrate; Potency, µM (titrated, usually from 75.3 µM), hits mostly inhibitors; 220,000 tested, 7.3% active; AID 1030; active means well fitted inhibition curve with a large enough effect, not every such curve was filed as active; inconclusive means small, poorly fitted or top-dose-only effect, or another doubt; inactive means no such curve, though single readings can be large or run the other way
HPGD block = blocks human HPGD enzyme activity | purified HPGD, NADH fluorescence kinetic, PGE2 substrate | Potency, µM, usual class: inhibitors | 150,000 tested, 4.3% active; active means well fitted inhibition curve with a large enough effect, not every such curve was filed as active; inconclusive means small, poorly fitted or top-dose-only effect, or another doubt; inactive means no such curve, though single readings can be large or run the other way
Target sequence (P15428 whole entry, looked up): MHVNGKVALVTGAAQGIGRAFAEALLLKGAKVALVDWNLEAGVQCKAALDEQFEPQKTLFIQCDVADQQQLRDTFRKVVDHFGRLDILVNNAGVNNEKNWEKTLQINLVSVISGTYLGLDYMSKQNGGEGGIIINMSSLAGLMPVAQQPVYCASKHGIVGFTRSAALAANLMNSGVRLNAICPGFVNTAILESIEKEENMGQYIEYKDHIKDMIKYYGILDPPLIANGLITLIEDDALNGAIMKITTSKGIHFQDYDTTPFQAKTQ
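20 nM HPGD preincubated 15 min at room temperature with compound in 50 mM Tris-HCl pH 8, 0.01% Tween 20. Started with 1 mM NAD+ and 30 uM prostaglandin E2; NADH fluorescence (360/450 nm) read 5 times over 30-s intervals, last minus first.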
Luc counter = Kinase-Glo luciferase inhibition (counter-screen); Kinase-Glo luciferase, ATP luminescence, 8 min; 200,000 tested, 0.28% active; AID 1379; Potency, µM (series often up to 38.3 µM), actives largely listed as inhibitors; further: nearly all actives have a fitted effect of over 60% in size
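Compounds were added to a substrate mix at pH 7.2 (50 mM imidazole, 10 uM ATP, within the enzyme's linear range), followed by Kinase-Glo detection reagent; luminescence was measured after 8 minutes at ambient temperature.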
HTT aggregate = mutant huntingtin aggregation inhibition | PC12 HttQ103-GFP aggregates, Acumen cytometry, 40 h | Potency, µM (series often up to 46.1 µM), hits mostly inhibitors | 220,000 tested, 1.1% active | AID 1688; further: nearly all actives have a fitted effect of over 60% in size
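Aggregate formation scored by laser-scanning cytometer (488 excitation, 500–530 emission) in lysed PC12 cells expressing Q103-GFP after 100 nM tebufenozide induction; library tested in dose series, with ATPLite reagent added in the multiplex.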
Lamin A splicing = LMNA splicing modulation; AID 1487; HeLa LMNA splicing GFP/RFP minigene ratio, 48 h; Potency, µM (top dose mostly 46.1 µM), actives largely listed as inhibitors; 200,000 tested, 0.01% active; active means well fitted inhibition curve with a large enough effect in the signal ratio, with a control signal flat, not every such curve was filed as active; inconclusive means small, poorly fitted or top-dose-only effect, or effect the other way, or a change in a side signal; the % refers to the signal ratio
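S3 HeLa stable clones carrying a lamin A-EGFP splicing minigene plus DsRed2 were seeded at 600 cells/well in Opti-MEM with 2% FBS, pin-dosed and incubated 48 h at 37°C. Acumen cytometry (488 nm) gave the GFP/RFP total-intensity ratio.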
Each line names hits and unclear results; the compound was inactive in the other large screens. Unless noted, the call rests on the fitted dose curve; in most records, active means well fitted curve in the direction sought with a large enough effect; inconclusive means small, poorly fitted or top-dose-only effect, or another doubt; inactive means no such curve, though single readings can be large; an effect the other way counts as inactive or inconclusive.

Nc1nc(SC2c3cccc4cccc(c34)C2NS(=O)(=O)c2ccccc2)n[nH]1 (configuration not stated)	ALDH1A1 inh 14µM
O=C(NC(=S)Nc1nc(-c2cccc3ccccc23)cs1)c1cc2ccccc2o1	ALDH1A1 inh 20µM, HTT aggregate inconclusive
S=c1nc(-c2ccccc2)n(CCCn2ccnc2)c2c1CCCC2	none
CCN(CC(=O)Nc1ccc(OC)cc1)C(=O)c1ccc([N+](=O)[O-])cc1	none (no result: HPGD block, Luc counter, Lamin A splicing)
Cc1cnnn1-c1ccc(C(=O)CCl)cc1	ALDH1A1 inh 0.89µM, HPGD block inconclusive
O=C(CCN1C(=O)c2ccc([N+](=O)[O-])cc2C1=O)Nc1nccs1	Lamin A splicing inconclusive (no result: HPGD block)
CSc1ccc(OC2CCCCC2NS(=O)(=O)c2ccccc2)cc1 (configuration not stated)	ALDH1A1 inh 1.3µM, Lamin A splicing inconclusive
COc1ccc(-c2nn(-c3ccccc3)cc2C(=O)Nc2nccs2)cc1	HTT aggregate 17.8µM, Lamin A splicing inconclusive
O=C(c1ccc(S(=O)(=O)Nc2ccc(F)cc2)cc1)N1CCN(c2ccccn2)CC1	HTT aggregate 14µM (no result: HPGD block)
COc1ccc(NC(C)=O)cc1C#N	ALDH1A1 inh 3.2µM (no result: HPGD block)
NC(=O)[C@H]1O[C@@H](O)[C@H](O)[C@@H](O)[C@@H]1O	none (no result: ALDH1A1 inh, HPGD block, Luc counter, Lamin A splicing)
COC(=O)CC1=C(C(=O)OC)C(c2cccc(OCC(N)=O)c2)C(C#N)=C(N)O1 (configuration not stated)	none
O=c1nc2n(c3sc4c(c13)CCCC4)C(CBr)CS2 (configuration not stated)	ALDH1A1 inh 13µM, HPGD block inconclusive, Lamin A splicing inconclusive
Cc1ccc(Nc2nc(N)nc(CC#N)n2)cc1	HTT aggregate 6.31µM
CC(C)N(Cc1nc(-c2ccccc2)no1)C(=O)c1ccc(Br)o1	ALDH1A1 inh 10µM
Cc1ncoc1C(=O)N1CCCC(C(=O)c2ccc(C(F)(F)F)cc2)C1 (configuration not stated)	ALDH1A1 inh 16µM (no result: HPGD block, Lamin A splicing)
Cc1ccc(OCC(=O)Nc2cc(-c3cccc(C)c3)nn2-c2ccccc2)cc1	none (no result: HTT cytoprotect, ALDH1A1 inh, HPGD block, Luc counter, HTT aggregate)
COc1cc2c(cc1OC)C1=C(C#N)CN(C3CCCCC3)CN1CC2	ALDH1A1 inh inconclusive, HPGD block inconclusive
Nc1nc(SCC(=O)NCc2ccc3c(c2)OCO3)n[nH]1	none (no result: HPGD block)
CCCc1nc(SCC(=O)N2CCC(C)CC2)c2c(=O)n(C)c(=O)n(C)c2n1	none (no result: ALDH1A1 inh, HPGD block, Luc counter, Lamin A splicing)
COC(=O)c1sccc1NC(=S)N1CCC(C)CC1	ALDH1A1 inh 20µM
COc1ccc(N(C(=O)c2ccco2)S(=O)(=O)c2ccc(F)cc2)cc1	HPGD block 28.2µM
CCCNC(=O)NC(=O)CSc1ccc(C)cc1C	none (no result: HPGD block)
